This is an account of results in PubChem BioAssay AID1439 (NMMLSC, 2008).

The whole screen tested about 220,000 compounds, of which about 770 (0.35%) were called active. Roughly 15% stayed inconclusive and do not appear here. The full list was thinned out, with actives kept by preference. Values without a mark were called inactive. No stated cut-off is given here; in the data, active means binding response below about 49% or above about 150%; inconclusive means no clear call, values can overlap the other calls; inactive means in between. Residues, ends and D or L forms follow the SMILES beside them. *: point of attachment. OPac = O=C(CO*)c1ccccc1; Bz = O=C(c1ccccc1)*

This assay deals with Guanine nucleotide-binding protein G(o) subunit alpha (Homo sapiens) (UniProt P09471). Put plainly: RGS7-Galphao binding modulators, primary screen, biochemical, multiplexed bead flow cytometry (AID 1439).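 Further: fluorescent Galphao held in activated GDP-AlF4 state binding bead-coupled RGS7.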 As to conditions: at 10 µM, actives lie on both sides. In general terms: A flow cytometer gives signals particle by particle.
Sequence of Guanine nucleotide-binding protein G(o) subunit alpha (Homo sapiens) (P09471 whole entry, looked up): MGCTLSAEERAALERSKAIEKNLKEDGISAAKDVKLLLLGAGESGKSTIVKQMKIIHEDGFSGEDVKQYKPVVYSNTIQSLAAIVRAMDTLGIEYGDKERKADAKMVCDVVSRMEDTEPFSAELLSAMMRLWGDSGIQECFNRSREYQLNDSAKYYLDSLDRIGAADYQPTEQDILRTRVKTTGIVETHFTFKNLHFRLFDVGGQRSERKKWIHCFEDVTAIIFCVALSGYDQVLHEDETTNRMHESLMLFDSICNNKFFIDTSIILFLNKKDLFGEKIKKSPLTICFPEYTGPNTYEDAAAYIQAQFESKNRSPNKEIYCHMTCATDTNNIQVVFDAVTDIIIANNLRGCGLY
On to `CCN1CCN(Cc2c(O)ccc3c(=O)c(-c4ccc(OC)c(OC)c4)c(C(F)(F)F)oc23)CC1`, for which the binding response (% of control) was 97.2%. Next, `Cc1ccccc1CS(=O)(=O)CC1(O)CCN(C(=O)c2cccc(C(F)(F)F)c2)CC1`: 157% (active); `CN1CCNC(=O)C1CC(=O)NCCC1=CCCCC1` (centres undefined): 96.7%; `COc1cc(/C=C/C(=O)N2c3ccccc3Sc3ccc(C(F)(F)F)cc32)cc(OC)c1OC`: 104%. `Cc1ccc(C(=O)Nc2ccc(C)c(S(=O)(=O)N(C)C)c2)s1`: the binding response (% of control) was 99.1%.

Consider `Cc1c(NC(=S)NC(=O)CCc2ccccc2)c(=O)n(-c2ccccc2)n1C`, for which the binding response (% of control) is 103%. Next, `CCOc1ccc(CN2CCN(Cc3ccc(C)o3)CC2CCO)cc1` (centres undefined): 98.7%; `CC(=O)Nc1nc(N(C)C)nc(N(C)C)n1`: -0.2% [inhibitor] (active). Take `Cc1c(C(=O)Nc2ccccc2Cl)oc2ccc(S(=O)(=O)N3CCC4(CC3)OCCO4)cc12`: the binding response (% of control) is 103%. With `COc1ccc(C(=O)CSc2nc(C)cc(C)n2)cc1[N+](=O)[O-]` the figure was 103%. With `CCOC(=O)c1oc2c(CN3CCN(C)CC3)c(O)ccc2c(=O)c1-c1ccc(Br)cc1`, the binding response (% of control) is 318% (active). Next, `COc1ccccc1NC(=O)C[n+]1ccccc1`: 99.2%; `O=C(NCC1COc2ccccc2O1)C1(c2ccccc2)CCCC1` (centres undefined): 103%; `CCC(=O)Nc1nc(OC)cc(OC)n1`: 99.2%. Next, `Cc1ccc(N2C(=O)C(Cc3ccccc3)NC2=S)cc1` (centres undefined): 99%; `O=C(CN1CCCCCC1)N1c2ccccc2Sc2ccc(C(F)(F)F)cc21`: 89.4%.

In the case of `CCC(C)CN1CCC(CO)(Cc2ccccc2Cl)CC1` (centres undefined), the binding response (% of control) is 103%. With `CCCCOC(=O)Cn1c(=O)n(CC(=O)OCCCC)c2cc(C)ccc21` the figure was 103%. Next, `S=C(Nc1cccc(Br)c1)N1CCn2cccc2C1c1cccnc1` (centres undefined): 102%; `O=C(NCc1ccco1)C(=O)c1cn(CC(=O)N2CCCCCC2)c2ccccc12`: 93.9%. For the compound `CC1=CC=CN2C1=NC(=O)CC2(C)C(=O)N(CC(=O)NC1CCCC1)c1ccccc1C` (centres undefined), the binding response (% of control) is 104%. On to `CC(C)CC(=O)N1CCC(O)(CS(=O)(=O)Cc2ccccc2)CC1`, for which the binding response (% of control) is 103%. On to `NS(=O)(=O)c1ccc(NC(=S)NNC(=O)c2cccs2)cc1`, for which the binding response (% of control) was 109%. With `Cc1nc2cc(NC(=O)NC3CC3)ccc2n1C` the figure was 99%. Next, `C=CCn1c(=NC(=O)c2ccc(S(=O)(=O)N3CCCC3)cc2)sc2cc(NC(C)=O)ccc21`: 91.7%; `Cc1cc(C)n2nc(SCC(=O)NC(=O)NCc3ccco3)nc2n1`: 102%. Next, `COc1cc(C2/C(=C(\O)c3ccc4c(c3)CC(C)O4)C(=O)C(=O)N2Cc2ccco2)ccc1O` (centres undefined): 17.7% [inhibitor] (active); `COC(=O)CN1C(=O)N/C(=C/c2ccc(OC)c(C)c2OC)C1=O`: 103%.

Take `COc1ccccc1NC(=O)CCCc1c[nH]c2ccccc12`: the binding response (% of control) was 312% (active). With `O=[N+]([O-])c1ccc(Sc2n[nH]c(-c3ccco3)n2)nc1` the figure was 105%; with `Nn1c(SCC(=O)Nc2nccs2)nncc1=O`, 102%; with `CN(CCc1ccccn1)C(=O)CCC1CCCN(Cc2ccccc2OC(F)F)C1` (centres undefined), 102%.

As to `Cc1c(CN2CCC(C)CC2)c(=O)n(-c2ccccc2)n1C`, the binding response (% of control) is 97%. As to `CCc1nnc(NS(=O)(=O)c2ccc(NC(=S)NC(=O)c3cccs3)cc2)s1`, the binding response (% of control) is 96.9%. For the compound `CCCC(=O)n1nc(-c2ccccc2)nc1N`, the binding response (% of control) is 23.4% [inhibitor] (active). Next, `OCCC1CN(Cc2ccccc2-c2ccco2)CCN1Cc1ccsc1` (centres undefined): 95.9%; `Cc1cc(C)n(-c2ccc(Cl)c(C(=O)O)n2)n1`: 96.7%; `O=C(NC1CC1)c1ccc2c(c1)NC(=O)c1ccccc1S2`: 191% (active). With `CC(C)(O)C#Cc1ccc(C(=O)N2CCC(C(N)=O)(N3CCCCC3)CC2)cc1` the figure was 101%; with `Cn1c(Cn2nnc3ccccc32)nnc1SCC(=O)c1ccccc1F`, 103%. For the compound `COCCN(CCOC)S(=O)(=O)c1ccc(/C(O)=C(\C#N)c2nc3ccccc3[nH]2)cc1`, the binding response (% of control) is 104%. As to `COc1cc(OC)cc(C(=O)NCCSCc2ccco2)c1`, the binding response (% of control) was 98.2%.

As to `Cn1c(SCC(=O)N2CCCc3ccccc32)nc2ccccc2c1=O`, the binding response (% of control) was 96.4%. Next, `O=C(CCN1CCN(C/C=C/c2ccccc2)CC1)Nc1cccc(F)c1`: 101%; `Cc1cc(C)nc(/N=C2\NC(=O)CC(C(=O)O)N2c2ccc(Cl)cc2Cl)n1` (centres undefined): 170% (active); `OCC1(CCc2ccccc2)CCN(Cc2ccc3nsnc3c2)CC1`: 96.7%. With `O=C(C1CCN(C2CCN(Cc3ccc4cc(F)ccc4n3)CC2)CC1)N1CCCC1` the figure was 106%; with `O=C(CNC(=O)c1ccccc1)NCC(=O)OCC(=O)c1ccccc1` (Bz-Gly-Gly-OPac), 113%. With `Cc1cccc(NC(=S)N2CCCC(c3nc4ccccc4[nH]3)C2)c1` (centres undefined) the figure was 106%.

Take `CCOC(=O)C1Sc2[nH]c(=O)sc2C(c2ccc(Cl)cc2)C1C(=O)OCC` (centres undefined): the binding response (% of control) was -17.7% [inhibitor] (active). As for `CC1CC(C)CN(CCC(=O)Nc2ccc3c(c2)CCC3)C1` (centres undefined), the binding response (% of control) is 104%. Next, `CCCCOC(=O)Cn1c(=N)n(CCN(CC)CC)c2ccccc21`: 165% (active); `COC(=O)C1=C(C)N(c2ccc(C)cc2)/C(=C/c2ccc(O)cc2)C1=O`: 104%. Regarding `NC(=O)C1(N2CCCCC2)CCN(C(=S)Nc2ccc(Cl)cc2)CC1`, the binding response (% of control) is 108%. Next, `CCOC(=O)c1sc(/N=C/C2=C(O)CC(C)(C)CC2=O)c(C(=O)OCC)c1C`: 107%; `CCOc1ccccc1NC(=O)c1cc(S(=O)(=O)N2CCC3(CC2)OCCO3)ccc1F`: 15.2% [inhibitor] (active); `Cc1nc2ccccc2c(C)c1C(=O)c1ccc(F)cc1`: 97.5%.

Take `O=C(Nc1ccccc1)c1cccnc1Nc1ccccc1`: the binding response (% of control) is 99.9%. With `Cc1cc(C)n(CC(O)CN(c2ccccc2)S(=O)(=O)c2ccc3ccccc3c2)n1` (centres undefined) the figure was 1.45% [inhibitor] (active); with `CN(C)c1ccc2c(=O)[nH][nH]c(=O)c2c1`, 104%; with `COCCNc1nc2nonc2nc1N(C)Cc1ccc(C)cc1`, 101%.

For `CN(CCC1CCOCC1)Cc1cn[nH]c1-c1ccc(-c2ccccc2)cc1`, the binding response (% of control) is 93%. With `NC(=O)c1ccc(CN2CCC(Cc3ccccc3)CC2)cc1` the figure was 99.1%; with `CCOC(=O)C1C(c2ccc(Cl)cc2)NC(=S)NC1(O)C(F)(F)F` (centres undefined), 103%.

For `O=C(Nc1ccn(Cc2ccc(F)cc2)n1)c1ccncc1`, the binding response (% of control) is 100%. With `CCOC(=O)C1=NOC(Cn2cc(C(C)=O)c(=O)[nH]c2=O)C1` (centres undefined), the binding response (% of control) is 100%. Next, `C/C(=N\NC(=O)c1cccc(N2CCCC2=O)c1)c1ccc(N)cc1`: 102%; `FC(F)(F)c1cccc(Cc2noc(CN3CCC(N4CCCCC4)CC3)n2)c1`: 104%.

With `NC(=O)CSc1c[nH]c2ccccc12`, the binding response (% of control) was 25.2% [inhibitor] (active).

For the compound `COc1cccc(C(=O)NCCSc2ccc(Br)cc2)c1`, the binding response (% of control) was 16.5% [inhibitor] (active). For the compound `COCC(C)n1c(C)cc(C(=O)COc2ccc(C)nc2[N+](=O)[O-])c1C` (centres undefined), the binding response (% of control) is 100%. With `COC(=O)CNC(=O)c1ccc(OC2CCN(C(=O)C3CC3)CC2)cc1` the figure was 105%; with `C=CCn1c(=NC(=O)c2cccs2)sc2cc(NC(C)=O)ccc21`, 152% (active).

As for `O=C(CN1CCN(c2ccc(Cl)cc2)CC1)N1CCCC1`, the binding response (% of control) is 102%. Next, `OCCC1CN(Cc2cccc(OC3CCCC3)c2)CCN1Cc1ccsc1` (centres undefined): 102%; `Cc1ccc(CN2CCN(Cc3ccccc3-c3ccco3)CC2CCO)o1` (centres undefined): 90.6%; `O=C(Nc1cccc(F)c1)c1coc(=O)c(Br)c1`: 45.3% [inhibitor] (active). With `CCN(CC)CCOC(=O)c1ccc(NC(=O)CNC(=O)c2ccccc2)cc1` the figure was 98.5%; with `CC(C)C(O)C1CCN(Cc2nc(Cc3ccccc3Cl)no2)CC1` (centres undefined), 101%. Next, `CN1CCN(S(=O)(=O)c2ccc(N3CCN(S(=O)(=O)c4cccs4)CC3)nc2)CC1`: 95.4%. Regarding `Cc1ccc(N=Nc2c(C)[nH]n(-c3ccccc3)c2=O)cc1`, the binding response (% of control) was 100%.

For `CN(C)CCn1c(=S)[nH]c2ccc(Cl)cc2c1=O`, the binding response (% of control) was 97.9%.

In the case of `FC(F)Oc1ccccc1C1CC(c2ccc(Br)s2)Nc2ncnn21` (centres undefined), the binding response (% of control) is 163% (active). Next, `O=C(O)CCn1c(SCc2cc(=O)n3ccccc3n2)nc2ccsc2c1=O`: 101%. With `O=C(NC1CCCC1)C(c1ccc(N2CCOCC2)cc1)N(C(=O)c1ccco1)c1ccccc1F` (centres undefined) the figure was 95.4%; with `COc1ccc(CCC(=O)OCC(=O)Nc2ccc(C)c(S(=O)(=O)N(C)C)c2)cc1`, 45.2% [inhibitor] (active); with `CC(Nc1nc(N2CCOCC2)nc2ccccc12)c1ccccc1` (centres undefined), 103%. With `CCCNC(=O)c1c(Cl)cnn1-c1ccc(C)cc1` the figure was 96.6%; with `Cc1ccccc1C(=O)Nc1ccc(N2CCCCCC2)cc1`, 91.3%; with `Cc1ccc(-c2cc(C(F)(F)F)n3ncc(C(=O)N4CCCCC4c4cccnc4)c3n2)cc1` (centres undefined), 100%. For `Clc1cccc(-c2nc(NCC3CCCO3)c3ccccc3n2)c1` (centres undefined), the binding response (% of control) was 99.5%.

As for `CN(C)c1ccc(/C=N/NC(=O)C(O)c2ccc(Br)cc2)cc1` (centres undefined), the binding response (% of control) was 101%. For `COC(=O)Cn1cc(/C=C/[N+](=O)[O-])c2ccccc21`, the binding response (% of control) is 102%. Next, `Cc1c(NC(=O)c2coc(=O)c(Br)c2)c(=O)n(-c2ccccc2)n1C`: 101%.
